Source: PubChem BioAssay AID430 (Sanford-Burnham Center for Chemical Genomics, 2006)
The campaign covered roughly 63,000 compounds. About 1,100 (1.7%) were called active. The entries come from a sample that favours actives as a whole. Entries with a potency or affinity are not part of this list. Values without a mark were called inactive. Rule as the data show it: active = cytotoxicity above about 50%; inactive = the rest.

assay: cytotoxicity in HPDE-C7 cells, cell-based, fluorescence, HTS (AID 430); conditions: HPDE-C7 pancreatic duct cells viability, at 10 µM, hits give high values;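 also: cells exposed to compound for 48 hours before viability readout; 0% = vehicle and 100% = reference cytotoxic drug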

SMILES | cytotoxicity
O=C(CSc1nnc(CNC(=O)c2cccs2)o1)NC1CCCCC1 | -2.7%
Cc1cccc(-c2noc(CN(C(=O)CCc3ccccc3)C(C)C)n2)c1 | -16.1%
O=C(Nc1nc(-c2ccc(Cl)s2)cs1)c1cccs1 | 12.2%
CC(C)C(c1nnnn1CC1CCCO1)N1CCN(Cc2ccc3c(c2)OCO3)CC1 (stereo not drawn) | -3.2%
COc1ccc(-c2nc(C(N)=O)c3[nH]c(=O)n(-c4ccccc4OC)c3n2)c(OC)c1 | -6.2%
CCCn1cc(S(=O)(=O)CC(=O)Nc2ccc(OCC)cc2)c2ccccc21 | -9.9%
COc1ccc2[nH]c(=O)c(CN(C3CCCCC3)C(c3nnnn3Cc3ccco3)C(C)C)cc2c1 (stereo not drawn) | 21.5%
CC(C)(C)Nc1cccccc1=O | -8%
CC1CCN(C(=O)c2ccc(COc3ccccc3Cl)o2)CC1 | -8.9%
CN1CCN(C(=O)c2cccc(S(=O)(=O)N3CCCCC3)c2)CC1 | -2.6%
Cc1ccc(S(=O)(=O)Cn2nnnc2C(CC(C)C)N2CCN(C(=O)c3ccco3)CC2)cc1 (stereo not drawn) | 4.4%
CCOC(=O)c1c(CNCCN(CC)CC)n(C)c2cc(Br)c(OC)cc12 | 57.3% (active)
C=C(C)COc1ccc(-c2nc(N)ncc2-c2ccc(OC)cc2)c(O)c1 | 70.7% (active)
CC(C)(C)OC(=O)N1CCN(c2ccc(NC(=O)c3cc4ccccc4oc3=O)cc2)CC1 | -30.1%
O=C(Nc1cccnc1)c1ccc(COc2ccccc2Br)o1 | 23.7%
O=C(Nc1cnn(Cc2ccccc2)c1)c1cc2nc(-c3ccco3)cc(C(F)(F)F)n2n1 | 6%
COc1cc(NC(=O)Nc2ccccc2)c(OC)cc1NC(=O)CN1CCCCC1 | 6.1%
COc1cccc(Oc2nnnn2-c2ccccc2)c1 | -23%
COc1cccc(CNC(=O)C2CCN(S(=O)(=O)c3ccc4c(c3)CCC(=O)N4)CC2)c1 | -2.9%
OC1CCCN(Cc2cccc3ccccc23)C1 (stereo not drawn) | 4.1%

SMILES | cytotoxicity
CC1(C)Cc2c(C#N)c(SCCOc3ccccc3)nc(N3CCOCC3)c2CO1 | 59.4% (active)
COc1cc(-c2nnc3sc(-c4cccs4)nn23)cc(OC)c1OC | 75.8% (active)
CCC(=O)Nc1nonc1-c1nc2ccccc2n1Cc1ccccc1 | 6.6%
Cc1ccc(S(=O)(=O)Nc2ccc(S(=O)(=O)N3CCCC3)cc2)cc1 | 8.3%
Cc1onc(-c2ccccc2)c1C(=O)Nc1cc(C(F)(F)F)ccc1N1CCOCC1 | 69.1% (active)
Cc1ccc(-c2csc3ncnc(-n4nc(C)cc4N)c23)cc1 | 0.5%
COc1ccc(S(=O)(=O)N2CCCC2C(=O)Nn2cnnc2)cc1 (stereo not drawn) | -10.2%
COCCNC(=O)CSc1nc2cc(OC)c(OC)cc2c(=O)n1Cc1ccco1 | -1.3%
CCc1cc2c(N3CCCCC3)ncnc2s1 | -21.8%
Cc1nc(NC(=O)c2cc3c(s2)CCCCC3)sc1C(=O)N(C)C | -7%
COc1ccc(Oc2c(-c3ccc(O)cc3O)n[nH]c2C)cc1 | 26.3%
Cc1onc(-c2ccccc2)c1C(=O)Nc1ccccc1N1CCOCC1 | 4.9%
Clc1ccccc1-c1nnc2sc(-c3ccncc3)nn12 | -13.4%
CCOc1cccc(-n2nnnc2-c2ccc(OC)cc2)c1 | 56.8% (active)
CCC(=O)N1c2ccccc2NC2=C(C(=O)CC(c3ccco3)C2)C1c1ccco1 (stereo not drawn) | -3.7%
COc1ccc(C(=O)OCC(=O)NCc2ccco2)cc1OC | -14.8%
CCOC(=O)CSc1nnc([C@@H](NC(=O)OC(C)(C)C)C(C)C)o1 | 8.2%
Cc1ccc(N2C(=O)CC(N(O)C3CC(=O)N(c4ccc(C)cc4)C3=O)C2=O)cc1 (stereo not drawn) | 14.1%
CCc1ccccc1NC(=O)CN1CCC(NC(=O)COC)CC1 | -16%
O=C1C2C3C=CC(C3)C2C(=O)N1c1n[nH]c(CCc2ccccc2)n1 (stereo not drawn) | 0.1%

SMILES | cytotoxicity
COc1ccc(NC(=O)C2CCCN2S(=O)(=O)c2cccc3cccnc23)c(OC)c1 (stereo not drawn) | 5.8%
COc1cccc(C2=NOC(C(=O)NCc3ccccc3)C2)c1 (stereo not drawn) | 61.7% (active)
COc1ccccc1N1CCN(C(=O)Nc2cccc(C)c2)CC1 | -2.6%
CCc1cc(=O)oc2cc(C)cc(O)c12 | 0%
CCOC(=O)c1sc(NC(=O)c2ccco2)nc1C | -1.4%
CC(C)CC(=O)Nc1ccc(-c2cn3ccsc3n2)cc1 | 51.9% (active)
Cc1cc(C)n2nc(SCC(=O)NCc3ccco3)nc2n1 | -20.4%
CCC(C)(C)NC(=O)C(c1ccccc1F)N(Cc1ccco1)C(=O)Cn1nnc2ccccc21 (stereo not drawn) | 2.4%
CCCNC(=O)c1ccccc1NS(=O)(=O)c1ccc2c(c1)OCCO2 | 14.8%
COc1ccc(-c2nnnn2-c2ccccc2OC)cc1 | 46.6%
O=c1c(C=NCCCn2ccnc2)c(-c2ccccc2)[nH]n1-c1nc2ccccc2s1 | 57.5% (active)
Cc1nn(-c2ccccc2)c(N2CCCC2)c1/C=N/n1cnc2scc(-c3ccccc3)c2c1=O | 24.5%
COC(=O)c1ccc2c(=O)n(Cc3ccc4c(c3)OCO4)c(SCC(=O)N3CCCC3)nc2c1 | 52.3% (active)
N#CC1=C(N)NC(SCc2ccccc2)=C(C#N)C12CCCCC2 | 72.2% (active)
Cc1nc2c3c4c(sc3n3c(SCC(=O)NCc5ccco5)nnc3n2n1)COC(C)(C)C4 | -6.3%
CCn1cc(Br)c(C(=O)N(C)Cc2ccccc2)n1 | -2.4%
O=C(COc1ccccc1)N(Cc1ccco1)C1CCS(=O)(=O)C1 (stereo not drawn) | -19.1%
O=C(Nc1ccc2oc(=O)ccc2c1)c1cccnc1 | 3%
